# Laboratory results: PubChem BioAssay (NCI)
# The panel holds about 83,000 compounds, 20% with a hit somewhere; the sample as a whole holds those more often.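 Compound tested at a single concentration for 48 hours in 96-well plates; a percent growth value below 10 was scored as active.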 A number with no mark means an inactive call. Active and inactive are the calls of the source.
# Columns and labels:
# Assay in all cases: NCI-60 one-dose screen, 48 h (100 = growth as untreated, 0 = no growth, -100 = all killed)
# Details in all cases: 10 µM unless noted
# [1] = test system: DU-145 prostate
# [2] = test system: K-562 leukemia
# [3] = test system: MALME-3M melanoma
# [4] = test system: MDA-MB-231 breast
# [5] = test system: RXF 393 renal
# [6] = test system: SF-268 CNS
# [7] = test system: SF-295 CNS
# [8] = test system: SF-539 CNS
# [9] = test system: UACC-257 melanoma
# [10] = test system: M14 melanoma
# [11] = test system: HCT-15 colon
# [12] = test system: HT29 colon
# [13] = test system: SNB-75 CNS
# [14] = test system: SNB-19 CNS
# [15] = test system: U251 CNS
# [16] = test system: PC-3 prostate
# [17] = test system: SK-MEL-5 melanoma
# [18] = test system: UACC-62 melanoma
# [19] = test system: LOX IMVI melanoma
# [20] = test system: SK-MEL-28 melanoma
SMILES,growth [1],growth [2],growth [3],growth [4],growth [5],growth [6],growth [7],growth [8],growth [9],growth [10],growth [11],growth [12],growth [13],growth [14],growth [15],growth [16],growth [17],growth [18],growth [19],growth [20]
COC(=O)c1nc(-c2ccccc2)oc1S(=O)(=O)NCC(c1ccc(Cl)cc1)N1CCOCC1 (stereo not given),78.2%,13.4%,76.9%,75.8%,83.6%,77%,101%,92.3%,87.3%,35%,44.2%,40%,94.3%,89.4%,72.8%,50%,86.4%,80.9%,48.7%,94.3%
C#Cc1cccc(Nc2nc(C)nc3cc(NC(=O)CCl)ccc23)c1,-95.8% (active),0.173% (active),-77.6% (active),-73.1% (active),-87.2% (active),-67.2% (active),-79.7% (active),-92.8% (active),-60.9% (active),-27.5% (active),-63.7% (active),-84% (active),-94.7% (active),-32.9% (active),-93.9% (active),-81.2% (active),-94% (active),-46.5% (active),-81.7% (active),-81.9% (active)
O=[N+]([O-])c1cc(NS(=O)(=O)c2ccccc2)ccc1NS(=O)(=O)c1ccccc1,87.1%,125%,155%,91%,134%,106%,133%,118%,95%,88.5%,72.1%,84.6%,125%,108%,102%,80.7%,99.4%,85.7%,99%,111%
O=C(Nc1cnc(Nc2ccc(N3CCOCC3)nc2)nc1Oc1ccc(C(F)(F)F)cc1)c1ccncc1,66%,78.7%,96.9%,94.5%,93.1%,86.3%,104%,-53.1% (active),92.8%,99%,96.9%,101%,89.8%,91.1%,92.1%,97.4%,95.3%,94.1%,86%,95.8%
CN(C)c1ccc(-c2ccc3c(c2)c(-c2ccccc2)nc(=O)n3C)cn1,69.7%,3.37% (active),62.6%,50.4%,61.3%,46.2%,31.3%,14.2%,57.5%,20.7%,30.4%,11.7%,27.8%,34.3%,30.4%,-42.8% (active),22%,25.2%,34.3%,55.2%
C=CCOC(=O)C1=C(C)N(CC)C(=O)NC1c1c(Cl)n(C)c2ccccc12 (stereo not given),106%,99.1%,99.3%,96.7%,108%,92.9%,88.6%,98.4%,98.4%,88.6%,82.5%,89.8%,92.3%,99.9%,97.9%,87.7%,100%,82.6%,88.6%,104%
N#CSc1c[nH]c2cccc(/C=C/C(=O)/C=C(O)/C=C/c3cccc4[nH]cc(SC#N)c34)c12,-78.7% (active),-12.9% (active),-82.3% (active),-78.3% (active),-62.9% (active),-31.9% (active),-87.7% (active),-68.5% (active),-27.4% (active),-59.7% (active),-79.1% (active),-62.7% (active),-23.1% (active),-80.6% (active),-91.9% (active),-53% (active),-87.5% (active),-65.4% (active),-94.8% (active),-68.2% (active)
CC1=C2[C@@H](CC1)[C@]1(C)O[C@@](c3ccccc3)(C[C@H]1OC(=O)CO)[C@H]2OC(=O)/C=C/c1ccccc1,97.8%,70.6%,88.6%,91.4%,36.2%,33.1%,91%,111%,103%,96.8%,92.6%,87.2%,-50.7% (active),96.1%,88.4%,63.2%,88.9%,79%,82.1%,117%
O=c1ccc(=O)n(-c2nc(-c3ccc([N+](=O)[O-])cc3)cs2)[nH]1,97.7%,95.2%,114%,105%,88.4%,95%,98.1%,97.3%,102%,101%,96%,55.6%,92%,96.1%,95.6%,98.6%,95.6%,90.7%,98.5%,105%
C#CCOc1cccc(-c2ncnc3cc(NC(=O)C=C)ccc23)c1,15.6%,24.2%,60.5%,15.8%,30.8%,49.6%,43.2%,8.33% (active),62.5%,45.6%,24%,10.8%,10.6%,50.6%,51.4%,37.2%,68.5%,34.6%,34.1%,70.5%
O=C(N=Nc1c(O)[nH]c2ccccc12)Nc1ccc(F)cc1,105%,85%,97.6%,94%,110%,104%,95%,94.9%,93.9%,99.7%,97%,102%,91.3%,97%,90.7%,85.9%,101%,79.3%,92.2%,108%
Cc1ccc(-c2nc(SCc3nc4cc(Cl)c(Cl)cc4[nH]3)[nH]c(=O)c2C#N)cc1,91.6%,93.4%,95.6%,97.9%,108%,91.6%,104%,97.5%,91.3%,91.2%,104%,95.7%,87.2%,106%,98.7%,94%,104%,99.5%,102%,111%
CCN(CC)CCN1C(=O)c2c(c(C)c3c(oc4ccc(OC)cc43)c2C)C1=O,94.1%,90.5%,91.9%,96.3%,82.2%,94.9%,105%,94.1%,101%,103%,90%,87.5%,116%,88%,87.3%,90.7%,82.7%,97%,93.3%,91.6%
Cc1nn(-c2cc(NC3CCC(O)CC3)c3c(=O)[nH]c(CCC(F)(F)F)cc3c2)c2c1C(=O)CC(C)(C)C2 (stereo not given),27%,18.5%,60%,42%,39.1%,72%,48.5%,58%,62.7%,32.3%,31.1%,13.9%,56.8%,63.1%,56.5%,55.4%,51.7%,45%,30.2%,53.8%
C/C(=N\O)c1ccc(NC(=O)CSc2nnc(-c3cc(-c4ccc(S(N)(=O)=O)cc4)nc4ccccc34)n2-c2ccccc2)cc1,80.3%,43%,80%,74.3%,83.9%,60.3%,92.2%,76.4%,87.3%,74.4%,81%,66.2%,24.3%,66.9%,62.5%,63.6%,54%,62.4%,37.7%,84.4%
